An excerpt weighted towards active compounds, which were near 2.3% of everything screened.
KDM4E inh: blocks human JMJD2E demethylase activity | AID 2147 | Potency, µM (titrated, usually from 57.1 µM), for the others: at the highest dose activity change, negative = inhibition, most hits filed as inhibitors | B2RXH2 | hit rate 1.6% among 230,000 | JMJD2E catalytic domain, FDH-coupled NADH fluorescence (FDH is formaldehyde dehydrogenase);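 note: potency is the fitted concentration of half-maximal effect; 0% = wells with enzyme and -100% = buffer wells without enzyme; nearly all actives have a fitted effect of over 50% in size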
HTT ATP protect: protects HTT-Q103 PC12 cells, measured by ATP; PC12 HTT-Q103 induced, cytoprotection, ATP luminescence, 40 h; Potency, µM (top dose mostly 56.4 µM), inactives show cytoprotection (ATP increase), usual class: activators; hit rate 0.14% among 230,000; AID 1471; note: potency is the fitted concentration of half-maximal effect; % of control where 0% means no effect; nearly all actives have a fitted effect of over 45% in size
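Rat PC12, Q103 Htt exon1-GFP fusion, ecdysone promoter; tebufenozide inducer 100 nM final; compound titration; qHTS, 1500 cells/well; ATPlite luminescent read.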
RGS12 GoLoco inh: blocks human Gai1 binding to RGS12 GoLoco peptide, red readout. Gai1:RGS12 GoLoco peptide FP, rhodamine, 10 min. P63096. hit rate 0.44% among 230,000. Potency, µM (titrated, usually from 61.6 µM), for inactives: at the top dose activity, negative = inhibition, hits mostly inhibitors; active = well fitted inhibition curve with a large enough effect, not every such curve was filed as active; inactive = no such curve, though single readings can be large or run the other way; note: potency is the fitted concentration of half-maximal effect; % is set by controls: 0 for no effect and ±100 for the full control effect; nearly all actives have a fitted effect of over 30% in size
Target sequence (P63096 whole entry, looked up): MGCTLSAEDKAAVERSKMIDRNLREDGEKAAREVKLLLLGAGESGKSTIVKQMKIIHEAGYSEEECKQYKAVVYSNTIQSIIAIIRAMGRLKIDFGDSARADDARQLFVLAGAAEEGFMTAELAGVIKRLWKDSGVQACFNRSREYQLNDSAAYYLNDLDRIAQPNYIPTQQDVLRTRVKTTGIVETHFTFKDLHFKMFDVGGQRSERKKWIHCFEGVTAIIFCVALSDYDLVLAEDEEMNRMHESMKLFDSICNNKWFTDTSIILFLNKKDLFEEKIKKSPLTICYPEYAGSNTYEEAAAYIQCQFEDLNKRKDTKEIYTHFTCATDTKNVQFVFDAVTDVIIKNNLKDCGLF
FBPA coupling cs: counter-screen for Giardia aldolase inhibitors: coupling enzyme system; coupling enzyme system counterscreen, AmpLite Red fluorescence; activity change, negative = inhibition, % at 58.2 µM, hits read low; hit rate 0.67% among 290,000; AID 2472; in the data active = activity change below about -30%; note: % is set by controls: 0 for no effect and ±100 for the full control effect
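Coupling enzymes only (glyceraldehyde-3-phosphate) + compound, at 57.5 uM final, 10 min RT; add substrate/coupling/AmpLite Red mix, 20 min RT; fluorescence ex 525/em 598 nm. Actives flag coupling-system interference.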
VDR inhibitor: inhibitors of human vitamin D receptor. VDR-SRC2-3 peptide fluorescence polarization, 2 h. P11473. hit rate 0.93% among 400,000. AID 504847. Potency, µM, for the others: max response, negative = inhibition, most hits filed as inhibitors; note: potency is the fitted concentration of half-maximal effect; % is set by controls: 0 for no effect and ±100 for the full control effect
Target sequence (P11473 whole entry, looked up): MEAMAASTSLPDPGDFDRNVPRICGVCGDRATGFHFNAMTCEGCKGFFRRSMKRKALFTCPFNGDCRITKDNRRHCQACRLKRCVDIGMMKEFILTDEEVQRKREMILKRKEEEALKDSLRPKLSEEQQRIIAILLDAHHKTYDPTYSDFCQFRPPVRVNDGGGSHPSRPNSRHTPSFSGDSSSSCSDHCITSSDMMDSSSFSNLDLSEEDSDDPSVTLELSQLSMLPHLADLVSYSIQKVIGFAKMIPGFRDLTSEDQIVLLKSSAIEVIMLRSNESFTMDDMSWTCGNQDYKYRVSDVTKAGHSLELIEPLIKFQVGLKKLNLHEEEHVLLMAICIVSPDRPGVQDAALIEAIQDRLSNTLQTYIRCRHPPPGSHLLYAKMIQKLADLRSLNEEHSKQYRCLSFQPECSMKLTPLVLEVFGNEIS
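Reagent solutions, kept cold and dark, are dispensed first; compounds are then pinned in at 23 nl, plates briefly spun, and incubated 2 h at ambient temperature. Inhibition of VDR–SRC2-3 peptide binding is read by fluorescence polarization.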
HTT aggregate: inhibitors of mutant huntingtin aggregate formation in PC12 cells; hit rate 1.1% among 220,000; PC12 HttQ103-GFP aggregates, Acumen cytometry, 40 h; AID 1688; Potency, µM (doses to about 46.1 µM), without a hit: at the top dose activity change, negative = inhibition, usual class: inhibitors; note: potency is the fitted concentration of half-maximal effect; % is set by controls: 0 for no effect and ±100 for the full control effect; nearly all actives have a fitted effect of over 60% in size
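PC12 cells stably carrying ecdysone-inducible HTT exon 1 Q103–GFP were induced with tebufenozide (100 nM final) and treated with library compounds in titration. GFP aggregates in lysates were counted by laser scanning cytometry.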
Numbers without * were called inactive; ? = inconclusive; . = no result shown; [ ] = another dose, or the depositor's remark. Unless noted, calls come from the whole dose curve; as a rule, active = well fitted curve in the direction sought with a large enough effect; inconclusive = small, poorly fitted or top-dose-only effect, or another doubt; inactive = no such curve, though single readings can be large; an effect the other way counts as inactive or inconclusive.

SMILES	KDM4E inh	HTT ATP protect	RGS12 GoLoco inh	FBPA coupling cs	VDR inhibitor	HTT aggregate
Cc1ccnc2nc(C(=O)OCC(=O)Nc3ccc4c(c3)OCCO4)nn12	.	.	.	.	7.7%	.
CCCC[n+]1ccn(C2=C([O-])c3ccccc3C(=O)/C2=N\S(=O)(=O)c2ccc(Br)cc2)c1	-3.6%	.	47.6%	-58.8*	9.1%	?
NC(=O)C1CCN(C2=C(NS(=O)(=O)c3ccccc3)C(=O)c3ccccc3C2=O)CC1	0.7%	-5.1%[10 µM]	6.6%	-31.3*	-3.2%	-18.9%[9.22 µM]
N#C/C(=C\Nc1ccccc1O)c1nc2ccccc2o1	0.2%	-26.7%[10 µM]	17.5%	-4.6	-25.2%	5.62µM*
O=S(=O)(Cc1ccccc1)N=Nc1c(O)[nH]c2ccc(Br)cc12	-11.4%	17.2%[10 µM]	2.0%	-16.9	79.4µM*	-0.7%[9.22 µM]
C=CCN(Cc1nc(-c2ccccc2)no1)C(=O)c1ccco1	.	.	.	1.7	-23.4%	.
CCN(Cc1ccncc1)Cc1c(O)ccc2ccccc12	?	.	0.5%	-33.2*	-26.4%	36.9%
O=C1C2=C(C(=O)c3ccccc31)C1O[C@](c3ccsc3)(Cc3ccccc31)O2	.	.	.	-16.2	.	.
COc1ccc(/C=N/NC(=O)c2nc(-c3ccccc3)n(-c3ccccc3)n2)c(O)c1	17.8µM*	.	11.2%	8.0	-17.9%	-30.9%
COc1ccc(Cc2nc3ccc(C(=O)N(C)CCCN4CCOCC4)cc3o2)cc1	.	.	.	.	-7.8%	.
COc1cccc(C(=O)CC(C#N)c2ccc(F)cc2)c1 (centres undefined)	.	.	.	1.5	9.3%	.
Cc1nc(NC(=O)C2CCCCC2C(=O)O)sc1C (centres undefined)	.	.	.	3.8	5.4%	.
CCC(Oc1ccccc1)C(=O)Nc1nnc(S(=O)(=O)N(CC)CC)s1 (centres undefined)	.	.	.	.	9.6%	.
Cc1nn(-c2ccc(N3CCCC3)nn2)c(C)c1CCC(=O)NCc1ccccc1F	.	.	.	.	6.4%	.
CC1CCN(C(=S)c2cn(Cc3ccc(F)cc3)c3ccccc23)CC1	9.8%	-31.3%	5.6%	0.3	-5.3%	-18.2%
CN1c2cccc3cccc(c23)N(C)C1(C)C	?	-17.8%	-26.1%	-33.2*	-10.2%	8.0%
NC(=O)C1(N2CCCCC2)CCN(C(=O)Nc2ccccc2C(F)(F)F)CC1	-1.1%	11.8%[10 µM]	10.1%	-34.5*	10.2%	10.0%
C#CCn1c(=NC(=O)c2ccc(S(=O)(=O)N3CCc4ccccc4C3)cc2)sc2cc(S(N)(=O)=O)ccc21	6.31µM*	-35.9%[10 µM]	8.9%	-0.2	-23.9%	10µM*
COc1ccc(-c2cc3c(nn2)-c2ccccc2C3=O)cc1	1.5%	-80.7%[10 µM]	-0.3%	-10.3	79.4µM*	-5.6%
CC(=O)Nc1ccc(-c2csc(NC(=O)Cc3cccc(F)c3)n2)cc1	.	.	.	0.0	15.1%	.
COc1cc(NC(=S)NC2CC2)c(OC)cc1Cl	-6.1%	-5.1%[10 µM]	-2.5%	-0.6	-9.4%	20µM*
COc1ccccc1NS(=O)(=O)c1cccc(NC(=O)c2ccc3ccccc3n2)c1	-7.2%	5.2%[10 µM]	7.8%	-1.3	4.2%	-29.0%
CC(=O)N1CCCc2cc(S(=O)(=O)N3CCC(C(=O)Nc4cccc(Cl)c4C)CC3)ccc21	.	.	.	.	15.7%	.
Cc1ccccc1-c1nn[nH]n1	6.1%	15.6%	2.5%	-1.6	-16.9%	28.1%[9.22 µM]
CN1CCc2c(sc3c2C(=O)NC(c2ccccn2)N3)C1 (centres undefined)	?	-7.6%[0.074 µM]	28.2µM*	-61.5*	25.1µM*	32.5%
SMILES	KDM4E inh	HTT ATP protect	RGS12 GoLoco inh	FBPA coupling cs	VDR inhibitor	HTT aggregate
CCC(C)Nc1nc(C)nc2c1oc1ccccc12 (centres undefined)	-18.1%	?	-4.4%	0.0	-3.4%	33.8%[9.22 µM]
Cc1occc1C(=O)Nc1cccnc1	1.8%	0.4%[0.074 µM]	-34.4%	-1.8	8.4%	22.4µM*
Cc1ccc(S(=O)(=O)N2CCN(C(=O)c3ccc(COc4ccccc4)o3)CC2)cc1	.	.	.	.	16.0%	.
O=C(Nc1cc(S(=O)(=O)N2CCCCC2)ccc1Cl)c1ccccc1NS(=O)(=O)c1ccc(F)cc1	?	-67.3%[10 µM]	-3.7%	6.1	-2.1%	3.16µM*
CC(C)NC(=O)CCn1c(SCc2c(F)cccc2Cl)nc2c(sc3ccccc32)c1=O	.	.	.	.	4.6%	.
O=C(COc1cc2oc(=O)c3c(c2cc1Cl)CCCC3)NCC1CCC(C(=O)O)CC1 (centres undefined)	.	.	.	.	10.4%	.
O=C1NCCCC1C(=O)N1CCCCC1 (centres undefined)	4.2%	-26.7%	4.9%	2.4	-12.0%	10.2%
Cc1ccc(C(=O)/C=C/c2ccc(F)cc2)o1	-7.3%	-2.5%[10 µM]	14.1%	-4.2	?	28.6%
COC(=O)C1=C(C)N(Cc2ccc(C)cc2)C(=O)/C1=C\c1ccc(O)c(OC)c1	-27.5%	-55.8%	-25.7%	-12.3	?	?
Oc1cccc(NC(=S)Nc2ccc(SC(F)F)cc2)c1	0.1%	8.7%[10 µM]	4.3%	0.0	-12.5%	-1.6%
COc1ccccc1NC(=O)/C(C#N)=C/c1cc([N+](=O)[O-])ccc1N1CCCC1	1.2%	3.98µM*	8.2%	-6.2	-15.1%	16.1%
O=[N+]([O-])c1cc(C(F)(F)F)cc([N+](=O)[O-])c1NN=C1CCCCC1	?	-14.9%[10 µM]	-12.3%	-6.2	50.1µM*	26.6%
C=CCN1C(=CCO)[C@H]2C[C@H]3[C@@H]1CC[C@@]31c3ccccc3N3C=C4[C@@H]5N(/C=C/2[C@H]31)c1ccccc1[C@]51CC[C@H]2[C@H]1C[C@@H]4/C(=C/CO)N2CC=C	5.1%[25.5 µM]	-12.5%[17.1 µM]	5.5%[21.6 µM]	0.6	4.9%	7.2%[20.6 µM]
CSc1nsc(/C=C/Nc2ccc(C(=O)O)cc2)c1C#N	22.4µM*	0.9%	15.5%	-13.3	-10.5%	20.6%
Cc1cc2ncn(CC3CC3(Cl)Cl)c2cc1C (centres undefined)	0.3%	-70.5%	0.1%	0.2	8.4%	19.1%[9.22 µM]
CC(=O)N/N=C/c1cc(C(C)(C)C)cc(/C=N/NC(C)=O)c1O	22.4µM*	?	13.8%	-1.8	9.9%	9.6%[9.22 µM]
Cc1[nH][nH]c(=O)c1C(c1c(C)[nH][nH]c1=O)c1cn(C)c2ccccc12	9.1%	9.0%[10 µM]	-0.4%	-65.1*	4.7%	14.0%[9.22 µM]
Cc1cnc(CNc2ncncc2-c2cccnc2)cn1	.	9.7%	-10.8%	-0.2	-6.9%	.
CCCN(CCC)S(=O)(=O)c1ccc(C(=O)Nc2nnc(-c3cc(OC)cc(OC)c3)o2)cc1	11.3%	-3.2%[10 µM]	8.3%	0.1	-1.9%	6.31µM*
CCCCCc1c(C)nc(NCc2ccccc2)[nH]c1=O	-19.2%	-13.4%[0.074 µM]	9.0%	-0.4	-5.9%	31.6µM*
CCc1nnc(NC(=O)c2ccc(S(=O)(=O)N(CCOC)CCOC)cc2)o1	-3.8%	-4.6%	2.3%	-0.6	5.8%	5.3%
CN(C)C(=O)CCSC(SCCC(=O)O)c1cccc(/C=C/c2ccc3ccc(Cl)cc3n2)c1 (centres undefined)	.	-14.0%	.	.	35.5µM*	37.2%
N#Cc1c(N)n(-c2ccccc2)c(=O)c2cc([N+](=O)[O-])ccc12	10.6%	-54.6%	4.4%	4.3	44.7µM*	-12.2%
CCOC(=O)c1c(-c2ccsc2)csc1N	-11.5%	-7.6%[10 µM]	4.5%	-33.7*	-29.3%	-14.2%
CCOC(=O)C1CCN(C(=O)c2cccc(NS(=O)(=O)c3ccc(Br)cc3)c2)CC1	.	.	.	.	5.1%	.
